According to the supplement of paper PMC6555819:

tested on: VDR:RXRa (NR concentration 270 nM, RXRa partner concentration 90 nM); assay: PBM binding z-score (relative to random genomic background probes); higher = stronger binding; sequences stand for … in GC…GCGATTGACAGCGTAGAATGAAGG
Procedure: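 Protein-binding microarray (Agilent 4x180K custom design, double-stranded 60-nt probes: 5' GC cap, 34-nt variable region, 24-nt constant primer region; full probe sequence given). Purified or IVT nuclear receptor:RXRα heterodimers (3:1 NR:RXRα, mostly 270:90 nM) or homodimers were incubated for 1 h in PBS with 2% milk and no ligand, then detected with Alexa488 antibodies. Fluorescence from o1-orientation probes (~5 replicates averaged) was converted to z-scores against 500 random hg19 background probes. Variable regions are seed direct-repeat (DR0–DR5) sites, all their single-nucleotide variants and half-site ablations.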

Row | Sequence | PBM binding z-score
1 | CGTCAAAGTTCAAGGTAACGTACCAGAAAGCAGC | 3.87
2 | ATATTTAGGTTAGCTGGGGTCATTCAGACTAGGC | 6.03
3 | CCTCGCAGGACAGAAGGTCAGAGCTGTCCGCTTT | 0.93
4 | CCGACTGGGGCATAAGGTTACCATGAGCCAGCCC | 0.177
5 | CGTCAAAGTGCAAGGTAACGTAACAGAAAGCAGC | -0.0204
6 | TCTTGTAGATCAATAGAGGTTAAGAAGGTGCGCT | 1.91
7 | TCTAGCAGGACAGAGGGTCACTCAAGAGGTACGG | 1.39
8 | GCTAGCAGACCATTTGGGTCACTCAATGACGGGC | -0.0299
9 | ACAGACAGGTGAGCGAAGGTAACTCAGCTGGACG | -0.641
10 | TTACCGAGGTGAAGGTCGTTGATCCCTCTGTAGA | 1.5
11 | TCGAGTAGGTTCGGGGCATTCAGAATGGCGTCGA | 0.124
12 | ATCTCTAGGTAAGACTCAATTCAGTGAAGAACGC | 0.199
13 | AGTCAAAGTTCAGGACGATGTAACGTAAAGCACG | 2.56
14 | CATACAGGGTCAGCTAGGCCAGAGTTGGGACGGC | 3.74
15 | ACAGACATGTGAGTGAAGGTAACTCAGCTGGACG | -0.252
16 | TCTCGGAGGACACGAAGGTCAGAGATTTCCAGAG | 2.26
17 | ATCGAAATGTCGACGAGGTGAGTATACACCGTTT | 0.509
18 | TATACAGGGTCACAGGCCAGAGTACGAATGTCGA | 4.92
19 | ACAGACAGGTGAGTGTAGGTAACTCAGCTGGACG | -0.371
20 | ACTCGGAGGACAAAGGTCTGAGCTACGCCAGTGA | -0.29

Row | Sequence | PBM binding z-score
21 | TCGAGTAGGTTAGGGGCATTCAGAATGGCGTCGA | 0.508
22 | TCTATTAGTTGATTACGGCAACCGAAACAGCGGA | 0.738
23 | CGAACTAGGTCAGAACAGGAGAGTGAAGGATGAT | 0.035
24 | CCTCGGAGGACAGACGGTCAGAGCTGTCCGCTTT | -0.53
25 | ATATGTAGGTTAGCTGGGGTCATTCAGACTAGGC | 6.27
26 | CAAACTAGGTCAAGGCCAAAGTCGGTTTGTGCCA | 1.84
27 | CTCTAAAGGTCGTGCTCAGGTGAGTATACCAAAC | 3.27
28 | GGAACGAGGGCAAGTGGATAGCAGAGTTTGATGG | 0.391
29 | CCTTATGGGTCACTCCAGGTTATAGCATCGGAGT | 3.33
30 | TCATATAGGTAATACAGGTGAAAGTTGGCATCTA | 1.46
31 | CAAACTAGGTCGCCGGAAGGTCAAAGTCCGCATG | 4.5
32 | CCTAGTTGGTCAGGGTCACACACGCTATAGGTAC | 4.17
33 | TCTTGGAGATCAACAGGAGGTTAAGAAAGATCGA | 0.539
34 | TCTTGTAGATCAATAGAGGGTAAGAAAGTGCGCT | 0.717
35 | CGTCCAAGGTCAAAGGTGAGTGAAGAGATGACGG | 4.94
36 | CGAACAAGGTCAAGGACAGTGAATCTCCGCACGC | 4.11
37 | AGAACGAGGGCACGCTGAGTTGCTAGCAGAGTAG | 1.18
38 | GCGACTGGGGCAAAGCAGATTACCATAAGGTTGG | -0.591
39 | CCGACTGGGGTAGAAAGGTTACCATACCATCCGG | 0.692
40 | GCTTGTAGGTCAAGGTTAAGAAAGACTAAGCTAA | 2.3
